PubChem BioAssay
Activity calls are given as the source filed them. No rule for the calls is given here.

What follows are compounds tested against Pantothenate synthetase (Mycobacterium tuberculosis (strain ATCC 25618 / H37Rv)) (UniProt P9WIL5) (assay: Coupled enzyme confirmation of inhibitors against recombinant Mtb PanC (AID 375;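 also: 0% = full reaction with vehicle and 100% = no enzyme background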)). Details: coupled enzyme assay; at 10 µM, stronger effect = higher value.
Chain of Pantothenate synthetase (Mycobacterium tuberculosis (strain ATCC 25618 / H37Rv)) (P9WIL5 whole entry, looked up): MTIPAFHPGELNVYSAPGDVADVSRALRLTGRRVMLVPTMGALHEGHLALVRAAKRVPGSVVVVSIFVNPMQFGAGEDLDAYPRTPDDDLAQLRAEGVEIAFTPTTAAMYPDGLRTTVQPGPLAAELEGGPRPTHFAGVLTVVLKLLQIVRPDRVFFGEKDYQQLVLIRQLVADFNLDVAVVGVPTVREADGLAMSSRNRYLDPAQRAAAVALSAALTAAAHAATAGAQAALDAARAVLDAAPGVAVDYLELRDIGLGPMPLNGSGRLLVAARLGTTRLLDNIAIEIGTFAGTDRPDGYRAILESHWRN

Structure (SMILES) | inhibition
CC(=N\O)/C(CN(C)C)=N/O | 0% (inactive)
CCOC(=O)c1sc(NC(=O)CSc2nnc(-c3ccc(OC)cc3)n2CCOC)nc1C | 6% (inactive)
Cc1cc(NC(=O)CSc2ccc(Cl)cc2)no1 | 0% (inactive)
CCSc1nc(C)nc2c1oc1ccccc12 | 0% (inactive)
O=C1CC(N2CCN(C3CCc4ccccc4C3)CC2)C(=O)N1c1ccccc1 (stereo not given) | 0% (inactive)
CCOC(=O)C1CCCN(C(=O)c2cccs2)C1 (stereo not given) | 8% (inactive)
O=C(CSc1nnc(Cn2cnc3ccccc32)o1)c1ccccc1 | 0% (inactive)
Cc1cccc2cc(CN(CCCO)C(=O)Nc3ccc(Cl)cc3)c(=O)[nH]c12 | 5% (inactive)
CCOC(=O)c1[nH]c(C)c(C(=O)Nc2ccccc2F)c1C | 3% (inactive)
Cc1cc(C)cc(NC(=O)c2nnn(Cc3cc(C)ccc3C)c2N)c1 | 0% (inactive)
CCCN1CCN(CCCNC(=O)C2CCCN(c3nc4ccc(OCC)cc4s3)C2)CC1 (stereo not given) | 1% (inactive)
CCCn1c(SCC(=O)Nc2ccccc2C(=O)OCC)nc2c1c(=O)n(C)c(=O)n2C | 0% (inactive)
Cc1cc(C(=O)OCCO)c(C#N)c(N)n1 | 0% (inactive)
CCn1nnnc1NCc1cccn1C | 5% (inactive)
Cc1cc(C)c(NC(=O)CSc2nc3c(c(=O)n2C)SC(C)C3)c(C)c1 (stereo not given) | 0% (inactive)
O=C(NCc1ccco1)c1ccc2c(=O)n(CC3CCCO3)c(=S)[nH]c2c1 (stereo not given) | 3% (inactive)
CCOC(=O)c1ccc(CC2S/C(=C(\C#N)C(C)=O)NC2=O)cc1 (stereo not given) | 10% (inactive)
O=C(NC1CCCCC1)C(c1ccccc1)N(Cc1ccco1)C(=O)Cn1cnc2ccccc21 (stereo not given) | 0% (inactive)
COc1cc2nc(SCC(=O)NC3CC3)n(CCC3=CCCCC3)c(=O)c2cc1OC | 1% (inactive)
COc1ccc2c(c1)C(C)=CC(C)(C)N2C(=O)CSc1nnc(-c2ccc(C)cc2)o1 | 0% (inactive)

Structure (SMILES) | inhibition
COc1cccc(NC(=O)c2nnn(Cc3ccc(Br)cc3F)c2N)c1 | 7% (inactive)
CC1CCc2nn(CC(=O)N3CCN(C(=O)c4ccco4)CC3)cc2C1 (stereo not given) | 10% (inactive)
CC(=O)N1C(=O)N(C)C2C1N(C(C)=O)C(=O)N2C (stereo not given) | 1% (inactive)
CCc1cccc(NC(=O)CCc2nc(-c3cccs3)no2)c1 | 0% (inactive)
COCCCN1C(=O)C(O)=C(C(=O)c2ccco2)C1c1ccc(Br)cc1 (stereo not given) | 6% (inactive)
Cc1cc(C)n(CC(=O)O)n1 | 0% (inactive)
CCOC(=O)Cn1nnc(-c2ccc(SC)cc2)n1 | 0% (inactive)
O=C(Nc1ccccc1C(F)(F)F)c1cc(S(=O)(=O)N2CCOCC2)ccc1F | 0% (inactive)
Cn1c(=O)c(=O)n(C)c2cc(S(=O)(=O)N3CCCCC3)ccc21 | 14% (inactive)
Cc1cc(C)n2cc(CSc3nnnn3C)nc2n1 | 0% (inactive)
Cc1ccc(S(=O)(=O)NCC2CCC(C(=O)NCCCN3CCOCC3)CC2)cc1 (stereo not given) | 0% (inactive)
C#CCN1C(=O)C(O)(CC(=O)c2cc(OC)ccc2OC)c2ccccc21 (stereo not given) | 6% (inactive)
c1ccc2ncc(-n3cnnn3)cc2c1 | 0% (inactive)
O=c1[nH]c2ccc(Br)cc2c(-c2ccccc2)c1N1CCOCC1 | 1% (inactive)
COc1ccc(CCNC(=O)CC2COc3ccccc3O2)cc1OC (stereo not given) | 0% (inactive)
Cc1cccc2cc(COC(=O)C(C)(C)C)c(=O)[nH]c12 | 0% (inactive)
Cc1cc(C)c2c(=O)n(CC(=O)NCCCN3CCN(c4ccccc4F)CC3)sc2n1 | 0% (inactive)
O=C(c1ccccc1)N1CCN(CC2CC=CCC2)CC1 (stereo not given) | 0% (inactive)
O=C(COC(=O)c1cccc(S(=O)(=O)N2CCc3ccccc32)c1)NC1CCS(=O)(=O)C1 (stereo not given) | 0% (inactive)
O=C(Nc1cccc(Cl)c1)N1CCN(c2ncccn2)CC1 | 1% (inactive)
